SMILES strings stand for the structures. Where “and” joins values, the source holds several entries; their conditions need not be identical. Equal entries are not always repeated. Results filed as inconclusive are left out. Calls of active or inactive are those of the source. Unless noted, calls come from the whole dose curve; as a rule, active = well fitted curve in the direction sought with a large enough effect in the repeat runs; inconclusive = weak or mixed curves; inactive = no such curve, though single readings can be large; an effect the other way counts as inactive or inconclusive.

Data on 21 compounds can be found in PubChem BioAssay (Tox21).

Assay [1] can be described thus: qHTS assay to identify small molecule agonists of the RXR signaling pathway - cell viability counter screen (AID 1159529).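 Note: HEK 293T cells carrying an RXR-alpha UAS beta-lactamase reporter; series mostly up to about 77 µM; nearly all actives have a fitted effect of over 50% in size.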 The procedure, abridged: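 HEK 293T RXRa-bla cells, 2% CS-FBS; 5 h settle; cpd 16 h 37 C, 5% CO2; CellTiter-Glo 30 min RT, luminescence. Tetraoctyl ammonium bromide as positive control.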
The nature of assay [2]: qHTS assay to identify small molecule antagonists of the retinoid acid receptor (RAR) signaling pathway - cell viability counter screen (AID 1159551). Note: nearly all actives have a fitted effect of over 35% in size. The procedure, abridged:
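In this counter screen, the RARE-luciferase line C3RL4 was exposed for 6 h at 37 C and 5% CO2 to compounds with retinol at 1 uM final. Cellular ATP, read by luminescence, served as the viability measure.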

Assay [3] is described as follows: qHTS assay to identify small molecule antagonists of the retinoic acid receptor (RAR) signaling pathway (AID 1159552; note: nearly all actives have a fitted effect of over 50% in size; note: potency is the fitted concentration of half-maximal effect). The procedure, abridged:
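Cells of the C3RL4 line were seeded, incubated overnight, then dosed with compounds in DMSO followed immediately by retinol (1 uM final). Six hours later luciferase detection reagent went in; signal was measured after 30 min at RT.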

The nature of assay [4]: qHTS assay to identify small molecule agonists of the retinoic acid receptor (RAR) signaling pathway (AID 1159553). Note: potency is the fitted concentration of half-maximal effect. The procedure, abridged: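 In this cell-based screen, 1,000 C3RL4 cells per well were cultured overnight, dosed with test chemicals in DMSO for 6 hr, and assessed for RARE luciferase luminescence.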
A short description of assay [5]: qHTS assay to identify small molecule antagonists of the estrogen related receptor (ERR) signaling pathway from Tox21 library - cell viability counter screen (AID 1224834). Note: nearly all actives have a fitted effect of over 30% in size. The procedure, abridged:
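Counter screen run in ERR cells (2,000 cells/well): cells pre-incubated 6 h, then treated with compounds for 17.5 h at 37 C. Fluorescence was read 30 min after CellTiter-Fluor addition.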

The target in assay [6] is Luciferin 4-monooxygenase (Photinus pyralis) (UniProt P08659). Description: qHTS assay to identify small molecule inhibitors of firefly luciferase (AID 1224835). Note: nearly all actives have a fitted effect of over 25% in size. Note: potency is the fitted concentration of half-maximal effect. The procedure, abridged: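 Biochemical qHTS: compounds run as interplate titrations against purified firefly enzyme, with D-luciferin and ATP each at its KM concentration. Light output recorded by CCD imaging.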

Assay [7] can be described thus: qHTS assay to identify small molecule antagonists of the constitutive androstane receptor (CAR) signaling pathway - cell viability counter screen (AID 1224837). Note: series mostly up to about 92 µM; nearly all actives have a fitted effect of over 45% in size. Put shortly:
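CITCO at 50 nM final was added alongside compounds (15 concentrations) to double-stable hCAR/CYP2B6-2.2kb HepG2 cells. Following 23 hr at 37 C, cell viability was quantified by CellTiter-Fluor fluorescence intensity.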

Assay [8] has as its target Nuclear receptor subfamily 1 group I member 3 (Homo sapiens) (UniProt Q14994). Description: qHTS assay to identify small molecule antagonists of the constitutive androstane receptor (CAR) signaling pathway (AID 1224838). Note: nearly all actives have a fitted effect of over 40% in size. Note: potency is the fitted concentration of half-maximal effect. Put shortly:
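Inhibition of CITCO-driven (50 nM final) CYP2B6 reporter expression is measured in HepG2 cells stably carrying hCAR. Fifteen compound concentrations are applied for 24 h at 37 C, followed by luciferase luminescence.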

Assay [9] has the same target. The experiment in a line: qHTS assay to identify small molecule agonists of the constitutive androstane receptor (CAR) signaling pathway (AID 1224839). Note: nearly all actives have a fitted effect of over 15% in size. Note: potency is the fitted concentration of half-maximal effect. The procedure, abridged:
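HepG2-CYP2B6-hCAR cells, 2500/well, 4 h pre-incubation; compounds 15 conc.; PK11195 0.75 uM final; 24 h, 37 C/5% CO2; ONE-Glo luciferase read.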

A short description of assay [10]: qHTS assay to identify small molecule antagonists of the estrogen related receptor signaling pathway with the pleiotropic PPARgamma coactivator (PGC) from Tox21 10K library - cell viability counter screen (AID 1224840; active = well fitted cell-killing curve with a large enough effect in the repeat runs, not every such curve was filed as active; note: nearly all actives have a fitted effect of over 40% in size). Put shortly: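 Readout: fluorescence intensity from CellTiter-Fluor after 30 min at 37 C/5% CO2. Preceded by 17.5 h treatment of PGC/ERR cells with DMSO-dissolved compounds, added 6 h post-seeding.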

Assay [11] in a line: qHTS assay to identify small molecule antagonists of the estrogen related receptor signaling pathway with the pleiotropic PPARgamma coactivator (PGC) from Tox21 10K library (AID 1224841; call rule not given here; note: actives are mostly falling curves and most rising ones were filed inactive; nearly all actives have a fitted effect of over 50% in size; note: potency is the fitted concentration of half-maximal effect). The procedure, abridged: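 One-Glo luminescence, measured after half an hour at room temperature, quantified reporter output of PGC/ERR cells. These had been plated at 2,000 per well, incubated 6 h, dosed with compounds in DMSO, then kept 18 h at 37 C.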

Assay [12] in a line: qHTS assay to identify small molecule agonists of the estrogen related receptor signaling pathway with the pleiotropic PPARgamma coactivator (PGC) from Tox21 10K library (AID 1224842). Note: nearly all actives have a fitted effect of over 15% in size. The procedure, abridged: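 PGC/ERR reporter cell line, 2,000 cells per well, incubated 6 h at 37 C before 23 nL compound in DMSO was added. After 18 h at 37 C, One-Glo luminescence read following 30 min at room temperature.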

The target in assay [13] is Thyrotropin receptor (Homo sapiens) (UniProt P16473). The experiment in a line: qHTS assay to identify small molecule agonists of the thyroid stimulating hormone receptor (TSHR) signaling pathway (AID 1224843; calls by dose curve; note: nearly all actives have a fitted effect of over 45% in size). Put shortly:
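Agonist-mode screen: TSHR HEK293 cells received test chemicals for half an hour at room temperature, then HTRF cAMP detection reagents for one hour prior to fluorescence measurement. Each chemical ran as a 15-concentration series, triplicated.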

Assay [14] is described as follows: qHTS assay to identify small molecule agonists of the constitutive androstane receptor (CAR) signaling pathway - cell viability counter screen (AID 1224836). Note: series mostly up to about 92 µM; nearly all actives have a fitted effect of over 45% in size. The procedure, abridged: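 HepG2-CYP2B6-hCAR, 2500 cells/well, 4 h pre-incubation; cpd 15 conc + PK11195 0.75 uM final; 23 h, 37 C/5% CO2; CellTiter-Fluor, fluorescence.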

Chain of Nuclear receptor subfamily 1 group I member 3 (Homo sapiens) (Q14994 whole entry, looked up): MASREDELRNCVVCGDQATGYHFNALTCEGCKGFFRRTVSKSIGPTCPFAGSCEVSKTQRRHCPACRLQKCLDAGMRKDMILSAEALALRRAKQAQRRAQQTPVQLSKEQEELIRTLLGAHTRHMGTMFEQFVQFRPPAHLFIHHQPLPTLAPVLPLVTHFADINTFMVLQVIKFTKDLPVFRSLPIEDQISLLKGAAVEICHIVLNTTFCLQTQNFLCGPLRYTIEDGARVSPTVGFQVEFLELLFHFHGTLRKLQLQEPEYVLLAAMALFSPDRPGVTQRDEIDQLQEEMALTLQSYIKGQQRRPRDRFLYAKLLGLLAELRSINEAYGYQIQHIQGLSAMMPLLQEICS
Chain of Luciferin 4-monooxygenase (Photinus pyralis) (P08659 whole entry, looked up): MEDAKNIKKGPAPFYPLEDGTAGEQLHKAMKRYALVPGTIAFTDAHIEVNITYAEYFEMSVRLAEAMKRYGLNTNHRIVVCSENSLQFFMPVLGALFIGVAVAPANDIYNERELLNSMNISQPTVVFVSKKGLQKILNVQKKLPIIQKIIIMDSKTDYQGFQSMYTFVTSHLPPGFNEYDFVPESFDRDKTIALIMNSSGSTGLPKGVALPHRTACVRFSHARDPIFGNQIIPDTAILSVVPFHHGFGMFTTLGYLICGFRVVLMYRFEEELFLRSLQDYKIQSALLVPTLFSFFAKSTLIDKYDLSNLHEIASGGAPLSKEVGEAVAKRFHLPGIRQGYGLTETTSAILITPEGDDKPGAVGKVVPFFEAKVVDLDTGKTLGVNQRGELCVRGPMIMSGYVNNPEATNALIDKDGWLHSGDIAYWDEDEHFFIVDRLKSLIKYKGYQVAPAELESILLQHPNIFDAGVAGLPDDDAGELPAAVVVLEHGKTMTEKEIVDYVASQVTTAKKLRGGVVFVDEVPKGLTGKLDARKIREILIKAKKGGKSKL
Chain of Thyrotropin receptor (Homo sapiens) (P16473 whole entry, looked up): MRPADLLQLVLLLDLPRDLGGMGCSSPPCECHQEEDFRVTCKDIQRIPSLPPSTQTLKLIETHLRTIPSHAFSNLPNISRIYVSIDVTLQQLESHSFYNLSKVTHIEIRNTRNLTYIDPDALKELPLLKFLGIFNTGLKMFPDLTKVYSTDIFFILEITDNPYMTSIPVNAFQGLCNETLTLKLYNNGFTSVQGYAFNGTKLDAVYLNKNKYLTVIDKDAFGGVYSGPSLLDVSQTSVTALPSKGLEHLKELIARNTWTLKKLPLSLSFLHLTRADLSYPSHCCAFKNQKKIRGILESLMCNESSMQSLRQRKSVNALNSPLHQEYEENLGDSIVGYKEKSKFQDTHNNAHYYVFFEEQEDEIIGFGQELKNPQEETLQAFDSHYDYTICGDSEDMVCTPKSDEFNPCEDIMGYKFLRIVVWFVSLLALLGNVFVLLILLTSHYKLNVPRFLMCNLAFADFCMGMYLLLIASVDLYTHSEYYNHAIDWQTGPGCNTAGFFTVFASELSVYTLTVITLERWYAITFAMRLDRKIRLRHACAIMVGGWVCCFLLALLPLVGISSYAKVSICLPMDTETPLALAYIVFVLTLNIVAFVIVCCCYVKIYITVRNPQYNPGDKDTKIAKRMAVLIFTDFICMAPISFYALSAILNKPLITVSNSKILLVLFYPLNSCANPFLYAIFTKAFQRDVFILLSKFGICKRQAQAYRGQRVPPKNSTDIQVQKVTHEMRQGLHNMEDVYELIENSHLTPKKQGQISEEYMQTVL

Consider `O=C(N[C@H]1CN2CCC1CC2)c1ccc2c(c1)OCCO2`, for which the Potency entry in assay [1], in assay [2], in [3], in assay [4], in assay [5] and in assay [6] was “inactive” each time. Also, the Potency entry in assay [7], in assay [8], in assay [9], in [10], in [11] and in [12] was “inactive” throughout. Further, in assay [13], the Potency entry was “inactive”.

On to `O=C=NC1CCCCC1`, for which the Potency result in [1], in [2], in assay [3], in assay [5], in assay [6] and in assay [14] was “inactive” throughout. Further, the Potency result in [7], in assay [8], in assay [9], in [10], in assay [11] and in [12] was “inactive” each time. Besides, the Potency in [4] is 1.94 µM (active).

For the compound `CC(C)(C)OOC(C)(C)CCC(C)(C)OOC(C)(C)C`, the Potency result in [1], in [2], in [3], in assay [4], in assay [5] and in assay [6] was “inactive” in each case. Moreover, the Potency entry in [14], in assay [7], in assay [8], in assay [10], in assay [11] and in assay [12] was “inactive” each time. The Potency entry in assay [13] is “inactive”.

`Cc1ccccc1`: the Potency entry in assay [1], in assay [2], in assay [3], in [4], in assay [5] and in assay [6] was “inactive” each time. Further, the Potency entry in assay [14], in [8], in assay [9], in [10] and in assay [13] was “inactive” in each case.

As to `O=C(NC(=O)c1cc(F)c(F)cc1Cl)Nc1cc(F)ccc1N1CCC(C(=O)O)CC1`, the Potency entry in assay [1], in assay [2], in assay [3], in assay [4], in assay [5] and in [6] was “inactive” each time. For the same compound, the Potency entry in assay [14], in assay [7] and in [10] was “inactive” each time.

Turning to `CCC1(CC)C(=O)NC(=O)NC1=O`, the Potency result in assay [1], in [2], in [3], in [4], in [5] and in assay [6] was “inactive” each time. The Potency entry in [14], in [7], in [8], in assay [9] and in [10] was “inactive” in each case.

On to `C[N+](C)(C)CC1CO1` (configuration not stated), for which the Potency entry in [1], in assay [2], in assay [3], in assay [4], in assay [5] and in assay [6] was “inactive” throughout. The Potency entry in assay [14], in [7], in assay [10] and in [13] was “inactive” each time.

For `O=C(Cl)OCCOCCOC(=O)Cl`, the Potency result in assay [1], in [2], in assay [4], in assay [5], in [6] and in assay [14] was “inactive” each time. Also, the Potency result in [7], in assay [9], in assay [10], in assay [11], in [12] and in assay [13] was “inactive” in each case. Also, the Potency is 12.2 µM (active) in [3] and 30.6 µM (active) in [8].

In the case of `Cc1cnc(C2=NC(C)(C(C)C)C(=O)N2)c(C(=O)O)c1` (configuration not stated), the Potency entry in [1], in [2], in assay [3], in assay [4], in assay [5] and in [6] was “inactive” each time. For the same compound, the Potency result in assay [14], in assay [7], in assay [10] and in assay [13] was “inactive” in each case.

`N#CC(C#N)=C(C#N)C#N`: the Potency entry in assay [1], in [2], in assay [3], in [4], in [5] and in assay [6] was “inactive” in each case. The Potency entry in assay [14], in [7], in assay [8], in assay [10], in [12] and in assay [13] was “inactive” in each case. The Potency in assay [11] is 1.8 µM (active).

`ClCc1ccccc1Cl`: the Potency result in [1], in [2], in assay [3], in assay [4], in [5] and in assay [6] was “inactive” each time. In addition, the Potency result in [14], in [7], in assay [8], in [10], in assay [11] and in assay [12] was “inactive” in each case. In addition, in assay [13], the Potency result was “inactive”.

On to `CCOP(=O)(SC(C)CC)N1CCSC1=O` (configuration not stated), for which the Potency entry in assay [1], in [2], in assay [3], in [4], in assay [5] and in [6] was “inactive” throughout. The Potency result in [14], in [7], in assay [9], in assay [10] and in assay [13] was “inactive” in each case.

For the compound `O=S(=O)(Cl)Cl`, the Potency result in assay [1], in assay [2], in assay [3], in [4], in [5] and in assay [6] was “inactive” in each case. The Potency result in [14], in assay [8], in assay [10] and in assay [13] was “inactive” in each case.

On to `O=C(O)C(F)(F)C(F)(F)C(F)(F)C(F)(F)C(F)(F)F`, for which the Potency result in assay [1], in assay [2], in [3], in assay [4], in assay [5] and in assay [6] was “inactive” throughout. Besides, the Potency entry in assay [14], in assay [7], in assay [8], in assay [10] and in [13] was “inactive” in each case.

`CCCCC#N`: the Potency entry in assay [1], in assay [2], in assay [3], in assay [4], in assay [5] and in [6] was “inactive” throughout. In addition, the Potency result in assay [14], in [8], in [9], in assay [10] and in assay [13] was “inactive” in each case.

Take `C[C@H]1[C@@H]2Cc3ccc(O)cc3[C@@]1(C)CCN2C`: the Potency entry in assay [1], in assay [2], in [3], in [4], in assay [5] and in assay [6] was “inactive” throughout. Further, the Potency entry in assay [14], in assay [7], in assay [10], in assay [11], in assay [12] and in assay [13] was “inactive” throughout.

Turning to `COc1ccc(C(O)(c2cncnc2)C2CC2)cc1` (configuration not stated), the Potency result in assay [1], in [2], in assay [3], in assay [4], in [5] and in [6] was “inactive” in each case. Moreover, the Potency entry in assay [14], in assay [7], in assay [8], in [9], in assay [10] and in [11] was “inactive” throughout. Further, the Potency result in assay [12] was “inactive”.

On to `CCCCCl`, for which the Potency result in [1], in assay [2], in assay [3], in assay [4], in [5] and in [6] was “inactive” in each case. In addition, the Potency result in assay [14], in assay [7], in assay [10], in [11], in assay [12] and in [13] was “inactive” in each case.

Regarding `O=C1CC[C@@]2(O)[C@H]3Cc4ccc(O)c5c4[C@@]2(CCN3CC2CC2)[C@H]1O5`, the Potency result in [1], in assay [2], in [3], in assay [4], in assay [5] and in assay [6] was “inactive” throughout. For the same compound, the Potency entry in [14], in [7], in assay [8], in assay [10] and in assay [13] was “inactive” each time.

Take `c1ccc2sc(SNC3CCCCC3)nc2c1`: the Potency result in assay [1], in assay [2], in assay [3], in assay [5], in assay [14] and in [7] was “inactive” in each case. For the same compound, the Potency result in assay [8], in assay [10] and in assay [13] was “inactive” in each case. The Potency was 11.1 µM (active) and 22.4 µM (active) in [6]; 53.9 µM (active) in assay [9].

For `CCCN(CCOc1c(Cl)cc(Cl)cc1Cl)C(=O)n1ccnc1`, the Potency entry in assay [1], in assay [2], in assay [3], in assay [4], in assay [6] and in assay [14] was “inactive” each time. In addition, the Potency result in assay [8] and in assay [12] was “inactive” each time. Also, the Potency in assay [9] is 54.5 µM (active); in assay [11], 55.6 µM (active) and 27.3 µM (active).
